Reference: the supplement of paper PMC12067093, “Discovery and optimisation of a covalent ligand for TRIM25 and its application to targeted protein ubiquitination” (Chemical Science, 2025)
Of roughly 21,000 targets only a part is listed; those with the largest changes were picked by preference.

Compound: Cc1cc(ccc1-c1ccccc1)C(=O)N1CCCN(CC1)C(=O)CCl [compound 10]
Assay: probe-labelled cysteine peptide fold change vs DMSO (competition) (log2 fold change); higher = less target engagement (more negative = stronger competition)
Settings: THP-1, incubation time: 4 h
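Note: competitive profiling in live THP-1 cells: cysteine peptides tagged with an iodoacetamide desthiobiotin (IA-DTB) probe, intensity after compound treatment relative to DMSO-treated cells.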

Chain of UniProt Q92973 (Q92973 whole entry, looked up): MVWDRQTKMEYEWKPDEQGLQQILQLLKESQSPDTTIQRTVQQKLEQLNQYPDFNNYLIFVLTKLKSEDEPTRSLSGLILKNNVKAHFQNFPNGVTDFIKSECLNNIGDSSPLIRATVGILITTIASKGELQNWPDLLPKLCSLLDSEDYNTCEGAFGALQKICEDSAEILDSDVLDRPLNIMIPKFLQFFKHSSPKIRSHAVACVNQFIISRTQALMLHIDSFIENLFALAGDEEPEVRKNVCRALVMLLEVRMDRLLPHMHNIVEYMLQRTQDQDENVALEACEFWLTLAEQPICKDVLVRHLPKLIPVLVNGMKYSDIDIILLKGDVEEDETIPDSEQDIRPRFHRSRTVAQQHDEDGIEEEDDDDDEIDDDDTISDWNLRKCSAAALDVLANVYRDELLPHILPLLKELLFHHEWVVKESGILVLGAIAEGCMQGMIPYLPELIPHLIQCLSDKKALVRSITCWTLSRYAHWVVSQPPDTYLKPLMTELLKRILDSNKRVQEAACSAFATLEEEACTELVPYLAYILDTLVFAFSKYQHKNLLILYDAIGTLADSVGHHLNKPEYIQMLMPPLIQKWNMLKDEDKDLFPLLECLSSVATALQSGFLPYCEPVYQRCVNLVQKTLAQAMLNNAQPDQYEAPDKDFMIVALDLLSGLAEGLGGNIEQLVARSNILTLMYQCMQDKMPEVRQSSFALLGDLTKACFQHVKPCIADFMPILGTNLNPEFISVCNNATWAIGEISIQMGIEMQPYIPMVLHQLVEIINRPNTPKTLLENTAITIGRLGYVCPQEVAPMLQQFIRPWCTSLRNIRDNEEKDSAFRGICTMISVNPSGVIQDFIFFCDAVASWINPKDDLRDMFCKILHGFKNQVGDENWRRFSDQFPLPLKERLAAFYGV
Chain of UniProt P04183 (P04183 whole entry, looked up): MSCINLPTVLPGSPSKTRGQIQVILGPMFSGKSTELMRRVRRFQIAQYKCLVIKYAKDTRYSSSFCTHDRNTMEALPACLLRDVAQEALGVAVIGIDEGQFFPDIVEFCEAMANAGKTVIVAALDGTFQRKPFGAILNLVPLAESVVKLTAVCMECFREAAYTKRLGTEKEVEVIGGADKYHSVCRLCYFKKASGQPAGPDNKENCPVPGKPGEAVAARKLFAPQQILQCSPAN
Chain of UniProt P21980 (P21980 whole entry): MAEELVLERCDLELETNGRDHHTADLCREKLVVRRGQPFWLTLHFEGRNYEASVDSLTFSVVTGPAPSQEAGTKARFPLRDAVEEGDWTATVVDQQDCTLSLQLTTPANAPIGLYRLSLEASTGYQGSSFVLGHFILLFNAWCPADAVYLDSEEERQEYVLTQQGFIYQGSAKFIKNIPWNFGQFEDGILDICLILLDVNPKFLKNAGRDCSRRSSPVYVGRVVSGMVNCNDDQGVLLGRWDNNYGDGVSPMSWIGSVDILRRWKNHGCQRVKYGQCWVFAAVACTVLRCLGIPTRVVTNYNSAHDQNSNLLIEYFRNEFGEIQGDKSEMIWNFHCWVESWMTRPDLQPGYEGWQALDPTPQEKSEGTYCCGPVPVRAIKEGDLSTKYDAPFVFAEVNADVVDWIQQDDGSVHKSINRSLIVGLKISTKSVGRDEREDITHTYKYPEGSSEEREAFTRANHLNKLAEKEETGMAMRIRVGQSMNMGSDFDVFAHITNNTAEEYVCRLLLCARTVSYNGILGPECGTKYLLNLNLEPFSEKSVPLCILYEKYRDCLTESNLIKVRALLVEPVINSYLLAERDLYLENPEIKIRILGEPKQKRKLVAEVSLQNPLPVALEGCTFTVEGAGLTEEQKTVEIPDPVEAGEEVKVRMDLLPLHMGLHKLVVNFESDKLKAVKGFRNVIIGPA
Chain of UniProt P42226 (P42226 whole entry, looked up): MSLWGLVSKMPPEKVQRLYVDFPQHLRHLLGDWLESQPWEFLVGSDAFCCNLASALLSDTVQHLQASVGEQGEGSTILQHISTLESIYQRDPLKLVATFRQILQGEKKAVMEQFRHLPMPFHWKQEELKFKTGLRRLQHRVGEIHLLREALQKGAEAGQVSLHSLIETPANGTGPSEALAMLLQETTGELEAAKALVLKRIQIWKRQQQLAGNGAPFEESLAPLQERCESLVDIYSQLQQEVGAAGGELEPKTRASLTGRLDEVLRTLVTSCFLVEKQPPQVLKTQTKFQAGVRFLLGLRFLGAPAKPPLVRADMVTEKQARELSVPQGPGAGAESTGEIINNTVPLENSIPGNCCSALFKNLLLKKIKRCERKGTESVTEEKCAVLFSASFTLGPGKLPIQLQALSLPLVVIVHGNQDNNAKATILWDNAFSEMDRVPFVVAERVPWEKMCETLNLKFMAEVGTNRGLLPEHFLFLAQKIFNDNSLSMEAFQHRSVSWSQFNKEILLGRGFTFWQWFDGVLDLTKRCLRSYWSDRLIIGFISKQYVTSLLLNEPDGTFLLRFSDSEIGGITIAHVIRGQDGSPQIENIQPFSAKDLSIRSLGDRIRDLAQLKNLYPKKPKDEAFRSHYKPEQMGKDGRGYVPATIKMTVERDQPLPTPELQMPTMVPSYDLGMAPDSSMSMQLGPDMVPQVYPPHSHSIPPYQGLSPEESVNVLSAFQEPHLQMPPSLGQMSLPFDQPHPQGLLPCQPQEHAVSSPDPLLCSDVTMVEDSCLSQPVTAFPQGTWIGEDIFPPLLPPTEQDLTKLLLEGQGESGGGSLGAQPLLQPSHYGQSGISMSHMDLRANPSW
Chain of UniProt O60271 (O60271 whole entry, looked up): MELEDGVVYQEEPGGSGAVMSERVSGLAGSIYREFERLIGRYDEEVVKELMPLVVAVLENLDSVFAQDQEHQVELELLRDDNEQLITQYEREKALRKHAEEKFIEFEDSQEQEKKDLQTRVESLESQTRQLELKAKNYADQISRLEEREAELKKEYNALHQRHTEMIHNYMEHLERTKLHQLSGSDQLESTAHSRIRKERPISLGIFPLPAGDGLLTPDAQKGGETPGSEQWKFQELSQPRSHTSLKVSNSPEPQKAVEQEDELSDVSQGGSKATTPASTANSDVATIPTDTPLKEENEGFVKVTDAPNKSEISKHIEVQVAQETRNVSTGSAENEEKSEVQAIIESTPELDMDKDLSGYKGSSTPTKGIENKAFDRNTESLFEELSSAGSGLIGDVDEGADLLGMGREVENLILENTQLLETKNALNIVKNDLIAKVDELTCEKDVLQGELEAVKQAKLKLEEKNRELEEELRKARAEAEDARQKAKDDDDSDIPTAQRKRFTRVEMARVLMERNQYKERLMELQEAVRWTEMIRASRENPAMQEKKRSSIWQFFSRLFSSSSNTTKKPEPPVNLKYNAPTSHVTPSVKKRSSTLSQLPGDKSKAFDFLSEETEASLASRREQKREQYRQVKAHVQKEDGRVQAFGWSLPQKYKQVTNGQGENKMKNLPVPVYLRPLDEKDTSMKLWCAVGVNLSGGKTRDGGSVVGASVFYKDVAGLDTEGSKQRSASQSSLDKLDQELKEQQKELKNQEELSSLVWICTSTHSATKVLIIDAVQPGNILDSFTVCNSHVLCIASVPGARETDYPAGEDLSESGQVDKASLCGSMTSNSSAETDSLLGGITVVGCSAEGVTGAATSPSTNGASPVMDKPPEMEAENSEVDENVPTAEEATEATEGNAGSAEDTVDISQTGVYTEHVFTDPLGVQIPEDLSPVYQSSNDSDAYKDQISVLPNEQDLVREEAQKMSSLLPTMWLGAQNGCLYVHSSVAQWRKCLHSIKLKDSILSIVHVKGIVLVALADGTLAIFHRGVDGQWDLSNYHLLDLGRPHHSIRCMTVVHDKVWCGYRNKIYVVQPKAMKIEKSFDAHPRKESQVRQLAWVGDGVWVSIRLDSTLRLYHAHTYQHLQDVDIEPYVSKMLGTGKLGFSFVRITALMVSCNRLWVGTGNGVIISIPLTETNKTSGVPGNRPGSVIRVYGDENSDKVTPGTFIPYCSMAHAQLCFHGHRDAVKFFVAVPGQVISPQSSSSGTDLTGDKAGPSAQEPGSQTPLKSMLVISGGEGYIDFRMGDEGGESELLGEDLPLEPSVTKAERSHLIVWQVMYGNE
Chain of UniProt Q9UH99 (Q9UH99 whole entry, looked up): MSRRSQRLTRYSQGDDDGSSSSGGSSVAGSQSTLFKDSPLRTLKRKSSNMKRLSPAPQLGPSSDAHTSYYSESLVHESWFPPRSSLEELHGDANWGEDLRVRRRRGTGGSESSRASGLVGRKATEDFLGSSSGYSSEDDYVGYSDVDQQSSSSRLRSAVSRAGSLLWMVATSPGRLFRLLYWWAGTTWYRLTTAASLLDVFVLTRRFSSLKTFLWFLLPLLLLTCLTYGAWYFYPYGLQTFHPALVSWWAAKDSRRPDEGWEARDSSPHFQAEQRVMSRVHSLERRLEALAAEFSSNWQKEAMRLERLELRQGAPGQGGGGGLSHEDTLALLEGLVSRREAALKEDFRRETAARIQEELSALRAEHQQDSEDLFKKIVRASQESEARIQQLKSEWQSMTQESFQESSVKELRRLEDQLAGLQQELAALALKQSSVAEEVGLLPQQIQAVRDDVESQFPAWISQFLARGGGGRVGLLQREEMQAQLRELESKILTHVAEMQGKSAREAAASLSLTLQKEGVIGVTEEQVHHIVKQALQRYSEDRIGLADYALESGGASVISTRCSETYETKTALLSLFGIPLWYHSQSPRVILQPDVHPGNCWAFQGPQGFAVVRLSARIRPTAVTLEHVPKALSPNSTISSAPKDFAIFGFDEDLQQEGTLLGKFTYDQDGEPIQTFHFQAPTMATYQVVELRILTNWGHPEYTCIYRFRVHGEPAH
Chain of UniProt Q8NBT2 (Q8NBT2 whole entry): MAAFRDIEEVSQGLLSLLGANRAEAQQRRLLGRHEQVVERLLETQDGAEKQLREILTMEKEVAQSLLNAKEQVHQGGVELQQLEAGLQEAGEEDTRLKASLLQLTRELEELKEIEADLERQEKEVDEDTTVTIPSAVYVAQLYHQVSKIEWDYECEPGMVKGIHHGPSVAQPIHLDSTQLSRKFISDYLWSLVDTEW

Target	probe-labelled cysteine peptide fold change (10 µM)	probe-labelled cysteine peptide fold change (50 µM)
THOP1_P52888_175_KLSLLCIDFNK (UniProt P52888)	-0.00153	0.0417
TCF20_Q9UGU0_1795_SEDCGGGPR (UniProt Q9UGU0)	-0.142	-0.0709
TNPO1_Q92973_862_DDLRDMFCK (UniProt Q92973)	-0.311	-0.192
TBL2_Q9Y4P3_240_GQVLSTINTNQMNNTHAAVSPCGR (UniProt Q9Y4P3)	-0.0462	0.0804
SUN2_Q9UH99_601_VILQPDVHPGNCWAFQGPQGFAVVR (UniProt Q9UH99)	0.0264	0.295
TK1_P04183_206_ENCPVPGKPGEAVAAR (UniProt P04183)	-0.0233	-0.211
STAT6_P42226_228_CESLVDIYSQLQQEVGAAGGELEPK (UniProt P42226)	0.0404	-0.0978
THOC1_Q96FV9_396_NEGCPSFVK (UniProt Q96FV9)	-0.137	-0.0773
TMA16_Q96EY4_162_KICANDAIPK (UniProt Q96EY4)	-0.041	-0.333
TAF6_P49848_235_EITEACVGSCEAK (UniProt P49848)	-0.193	-1.67
STXBP5_Q5T5C0_697_SRQPSGAGLCDISEGTVVPEDR (UniProt Q5T5C0)	-0.389	-0.218
SPAG9_O60271_1210_VTPGTFIPYCSMAHAQLCFHGHR (UniProt O60271)	0.231	1.04
TAPBPL_Q9BX59_39_AVDVVLDCFLAK (UniProt Q9BX59)	0.062	-0.104
TGM2_P21980_371_SEGTYCCGPVPVR (UniProt P21980)	0.00473	-0.293
SPC24_Q8NBT2_155_IEWDYECEPGMVK (UniProt Q8NBT2)	-0.17	0.000933
